A selection: hits, their analogues and other compounds. The true share with any hit is near 21%.
HCV inhibitor = blocks hepatitis C virus; AID 651820; Huh7.5.1 HCVcc-Cre infection, luciferase reporter, 44 h; 3.4% of 340,000 active; Potency, µM (doses to about 41.8 µM), inactives show at the top dose activity change, negative = inhibition, most hits filed as inhibitors; note: potency is the fitted concentration of half-maximal effect; % is set by controls: 0 for no effect and ±100 for the full control effect
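Antiviral activity was scored by luciferase reporter output from cells infected with HCVcc-Cre (~0.5 moi) in presence of compound, 44 h infection period, cells seeded 1,000/well 4 h prior.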
CHX counter = affects cycloheximide protein synthesis inhibition readout, counter-screen; max response, %; cell reporter, cycloheximide protein synthesis inhibition counterscreen; 12% of 300,000 active; AID 2314; in the data active = max response mostly above about 13%, no sharp cut-off; inactive = mostly below about 14%; note: read at 38.3 µM for the half of the compounds with a filed dose; 0% is about no effect
HCMV inh = blocks human cytomegalovirus replication; HFF cells, HCMV-luciferase reporter, 72 h; active compounds read low; activity change, negative = inhibition, % at 57.5 µM; 4.5% of 410,000 active; in the data active = activity change below about -60%; inconclusive = no clear call, values can overlap the other calls; inactive = above about -39%; note: % is set by controls: 0 for no effect and ±100 for the full control effect
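Compounds were evaluated in HFFs infected with an HCMV luciferase reporter virus (MOI 1 PFU/cell). Luciferase in lysates collected 72 h post infection served as the replication measure.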
Shiga inhibitor = blocks Shiga toxin action in Vero cells; inhibition, % at 38.7 µM; Vero cells, Shiga toxin protein synthesis inhibition reporter; 9.2% of 290,000 active; in the data active = inhibition mostly above about 28%, no sharp cut-off; inactive = mostly below about 43%; note: 0% is about no effect
Pf growth 96h = P. falciparum growth inhibition at 96 hours. P. falciparum luciferase reporter growth, 96 h. Potency, µM (highest dose often 28.7 µM), without a hit: top-dose activity change, negative = inhibition, actives largely listed as inhibitors. 6.9% of 320,000 active. AID 504834; note: potency is the fitted concentration of half-maximal effect; % is set by controls: 0 for no effect and ±100 for the full control effect
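Cell-based qHTS: luciferase-tagged P. falciparum in erythrocytes (2% hematocrit, 0.05% parasitemia final) incubated with compounds for 96 hours, 37 C, 5% CO2; luciferase detection reagent then added and luminescence measured.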
Pf growth 48h = P. falciparum growth inhibition at 48 hours (one generation); P. falciparum luciferase growth in erythrocytes, 48 h; Potency, µM (titrated, usually from 28.7 µM), without a hit: at the highest dose activity change, negative = inhibition, hits mostly inhibitors; 5.9% of 310,000 active; note: potency is the fitted concentration of half-maximal effect; % is set by controls: 0 for no effect and ±100 for the full control effect
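Parasite viability was followed by luminescence of a genomically integrated firefly luciferase. Cultures held 0.1% parasitemia at 2% hematocrit (final), incubated under 5% CO2 at 37 C.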
An asterisk follows results filed as active; i = inactive; u = inconclusive; x = no result shown; [ ] = dose if it differs, or a comment. Unless noted, calls come from the whole dose curve; as a rule, active = well fitted inhibition curve with a large enough effect; inconclusive = small, poorly fitted or top-dose-only effect, or another doubt; inactive = no such curve, though single readings can be large or run the other way.

SMILES | HCV inhibitor | CHX counter | HCMV inh | Shiga inhibitor | Pf growth 96h | Pf growth 48h
C=CCc1cccc(CNc2ccc(Br)cc2)c1O | 9% | 7 | -32 | 6 | u | 12µM*
COc1ccc(C(=O)Nc2cccc(/C(C)=N/NC(=O)c3ccc([N+](=O)[O-])c(C)c3)c2)cc1OC | 2.8µM* | 25 | 40 | 27 | -12%[5.75 µM] | 6%
NC(=O)CC(NC(=O)Cc1ccc(Br)cc1)c1ccc(NC2CCN(Cc3ccccc3)CC2)c([N+](=O)[O-])c1 (centres undefined) | 2% | 1 | -93* | -3 | u | u
CN(C)C(=O)C(OC(=O)c1ccc2ccccc2n1)c1ccccc1 (centres undefined) | -10% | -1 | -21 | -3 | 10% | 9%
O=[N+]([O-])c1nn(-c2ccc(Cl)cc2)n(O)c1=NCc1ccncc1 | u | 17 | u | 36 | -19% | 2.9µM*
O=S1(=O)N(Cc2ccccc2Cl)CCCN1Cc1ccccc1Cl | x | x | 1 | x | x | x
O=S(=O)([N-]c1nc2ccccc2nc1-[n+]1ccccc1)c1ccc(F)cc1 | 24% | -1 | 78 | -7 | 7% | 16%
COc1cc(C(=O)Nc2ccc(C(=O)c3ccncc3)cc2)cc(OC)c1OC | x | x | 37 | x | x | x
CCOC(=O)N1CCN(C(=O)COC(=O)CNC(=O)c2ccc(C)cc2)CC1 | 7% | x | -1 | x | 45% | 9%
CC(C)OP(=O)(c1ccc(N(C)C)cc1)C(O)c1cccnc1 (centres undefined) | 11% | -1 | -40 | 26 | u | -21%
CCN(CC)CCN1C(=O)c2ccccc2NC1c1ccc(C)cc1 (centres undefined) | 20% | 1 | -9 | -7 | x | 1.7µM*
Nc1nn(-c2ccccc2)nc1C(=O)OCc1ccccc1F | x | 31* | x | 99 | 1µM* | 17%
CCc1ccc(OCC(=O)Nc2ccncc2)c(Br)c1 | u | 30* | 13 | x | -17% | 68%
O=C(CN1C(=O)/C(=C\c2cccs2)SC1=S)Nc1cccc(C(=O)O)c1 | 2% | 11 | u | 53* | u | -21%
CN(c1ccccc1)S(=O)(=O)c1cccc(NC(=O)Cc2n[nH]c(=O)c3ccccc23)c1 | 10µM* | x | u | x | u | u
O=C(CCSc1ccc(Cl)cc1)c1ccco1 | u | -2 | -64* | 11 | u | -11%
O=C(CSCCOc1ccccc1)NCc1ccncc1 | 19% | -2 | -12 | -7 | 9% | -8%
COc1cc(C=O)ccc1Oc1nc(Nc2ccc(F)cc2F)nc(N2CCOCC2)n1 | 2% | -3 | 29 | -5 | -8% | u
CCc1noc(C)c1C(=O)N1CCN(S(=O)(=O)c2cccs2)CC1 | -8% | x | 13 | x | 14% | -3%
COc1ccc2c(c1)CCc1c(C(=O)NCc3cccnc3)noc1-2 | 5% | 12* | 16 | 23 | 19% | -50%
Cc1cccc(NC(=O)C2CCN(C(=O)c3ccc(Cl)cc3)CC2)n1 | -1% | x | -24 | x | 7% | u
CCn1c(CCNC(=O)c2ccco2)nc2ccccc21 | u | -4 | -8 | -8 | 9.3µM* | -8%
CCOC(=O)Nc1ccc(OC)c([N+](=O)[O-])c1 | -8% | 6 | -20 | -7 | 0% | 15µM*
CCN(CC)CCCNc1oc(-c2ccc(OC)cc2)nc1C#N | x | x | -12 | x | x | x
CC(C)CC(C)c1cc(N)nc2nc3ccccc3n12 (centres undefined) | -14% | -3 | 10 | 25 | 12µM* | 10µM*
SMILES | HCV inhibitor | CHX counter | HCMV inh | Shiga inhibitor | Pf growth 96h | Pf growth 48h
N/C(=N\OC(=O)C(c1ccccc1)c1ccccc1)c1ccncc1 | 9% | 0 | -13 | -18 | u | 2.9µM*
CC(=O)Nc1ccc(Oc2ccccc2)cc1 | 12% | -2 | -36 | 3 | u | u
Cc1c(C(=O)N2CCOCC2)c(S(=O)(=O)N2CCN(c3ccc(Cl)cc3)CC2)c(C)n1C | 4% | 1 | 1 | 3 | -14% | u
CCOc1ccc(S(=O)(=O)N(CC(=O)Nc2cccnc2)c2ccc(F)cc2)cc1 | u | -4 | -26 | -12 | 5.9µM* | 19%
O=c1cccccc1NN=C1CCCCCC1 | 1% | 23* | 21 | 82* | 306% | 98%
O=C(CN1C(=O)c2ccccc2S1(=O)=O)c1ccc(OC(F)F)cc1 | 7% | -5 | x | -15 | -18% | -4%
CCCSc1ccccc1C(=O)N1CCN(C(=O)c2ccco2)CC1 | 3% | -1 | -101* | -15 | 28% | -9%
Cc1ccc(-c2nnc(Nc3ccc(O)cc3)c3ccccc23)cc1S(=O)(=O)NCCO | -11% | 11 | -38 | 14 | -52% | u
CC(=O)NC(=S)Nc1ccc(NC(=S)NC(=O)/C=C/c2ccco2)cc1 | -15% | -3 | -79* | -12 | 7% | 2%
Cn1c(SCC(=O)c2ccc3c(c2)OCO3)nnc1C1COc2ccccc2O1 (centres undefined) | 4% | 7 | -4 | 12 | 12µM* | u
Cc1nc(Nc2ccc3c(c2)OCCO3)c2c(C)c(C)sc2n1 | u | 20* | 15 | 45 | 38% | 3%
COc1ccc(NC(C)=O)cc1S(=O)(=O)Nc1ccc2c(c1)OCCO2 | 3% | 24* | -26 | 17 | u | 45%
C[C@H]1CN([C@@H](C)CO)S(=O)(=O)c2ccc(Br)cc2O[C@@H]1CN(C)C(=O)CCN1CCCCC1 | x | x | 7 | x | x | x
CN1CCc2cccc3c2C1Cc1ccc(O)c(O)c1-3 (centres undefined) | 18% | -1 | 21 | 1 | 10µM* | u
CC(C)(C)n1cnc2cc(NS(=O)(=O)c3ccccc3)ccc21 | -1% | 18* | 28 | 24 | 11% | u
CCOc1ccc(NC(=O)CC2C(=O)N(c3ccc(F)cc3)C(=O)N2CCc2sccc2C)cc1 (centres undefined) | x | x | -6 | x | x | x
Cc1ccc(Nc2nnc(SCC(=O)NCCN3C(=O)CSC3=O)s2)cc1 | 2% | 13* | 27 | 31 | -23% | 35%
CCCCNC(=O)c1nn2c(C(F)(F)F)cc(-c3ccccc3)nc2c1Br | u | -3 | 31 | -4 | 78% | u
O=C(NCCSc1ccc(Cl)cc1)c1ccco1 | -6% | 14 | u | 16 | u | x
CCN(CC)S(=O)(=O)c1cccc(C(=O)NC2CCCCC2)c1 | 4% | 12 | 24 | 19 | 1.7µM* | 19%
N/C(=N\OC(=O)CN1C(=O)c2ccccc2C1=O)c1ccc(Cl)cc1 | 6% | 1 | -10 | 11 | 137% | 21%
CC(=Nc1ccccc1C(F)(F)F)c1ccncc1 | 5% | -3 | 56 | -1 | 24% | 0%
COc1ccc(-n2ccnc(NCCc3ccc(S(N)(=O)=O)cc3)c2=O)cc1Cl | x | x | -15 | x | x | x
CCOc1ccccc1NC(=O)c1cc(C(=O)c2cc(OC)ccc2O)coc1=N | -22% | -2 | -23 | 24 | 2.3µM* | 4.7µM*
Oc1ccc(COC2CCCC2)c2cccnc12 | x | x | x | x | 8.3µM* | 1.3µM*
N/C(=N\OC(=O)c1cccc2ccccc12)c1ccncc1 | 36% | 45* | 140 | 67* | u | u
COC(=O)c1[nH]c2cccc(C)c2c1NC(=O)CN1CCN(C(=O)c2ccco2)CC1 | -14% | -7 | 30 | 16 | 12µM* | u

Source: PubChem BioAssay (National Center for Advancing Translational Sciences (NCATS))
